Reference: PubChem BioAssay
The source made the active and inactive calls.

Assay: E. coli acrAB mutant growth effects, primary screen, E. coli filamentation inducers, strain DRC39, OD650, 48 h (AID 1179);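 further: screen aims at cell division blockers that make cells filament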
Conditions: E. coli DRC39 delta-acrAB growth, higher = more signal, called active from +8 up or from −8 down

Row | Structure (SMILES) | z-score
1 | Cc1ccc(S[C@]2(C(=O)NCCCN(C)C)CC(=O)N(C3Cc4ccccc4C3)[C@@H]2c2ccc(CO)cc2I)cc1 | -0.623 (inactive)
2 | COc1ccc(C#Cc2ccc3c(c2)[C@]2(C(=O)N3)[C@H](C(=O)O)[C@H]3C(=O)O[C@H](c4ccccc4)[C@H](c4ccccc4)N3[C@@H]2c2ccccc2OCCO)cc1 | -0.183 (inactive)
3 | COc1ccc(CCNC(=O)[C@@H]2c3ccccc3C(=O)N(Cc3ccccc3OC)[C@H]2c2ccc(CO)cc2)cc1 | 0.258 (inactive)
4 | C=CCC(OC(C)=O)[C@@H]1[C@@H](N(Cc2cccc3ccccc23)C(=O)Cc2ccc(OC)cc2)c2cc(OCCCO)ccc2N1C(=O)Cc1ccc2ccccc2c1 (stereo partly specified) | 0.248 (inactive)
5 | CC(C)(C)OC(=O)CC[C@@]1(C(=O)NCCN2CCOCC2)N=C(c2ccc(OCCCO)cc2)O[C@@H]1c1ccccc1CN=[N+]=[N-] | -0.721 (inactive)
6 | CC(C)NC(=O)[C@@]1(C)c2ccccc2C(=O)N(Cc2ccccc2)[C@H]1c1ccc(CO)cc1 | 0.988 (inactive)
7 | CN(C)c1ccc(C(O)C2C=CC3C(=O)N(Cc4ccccc4)C(=O)C3N2n2cnnc2)cc1 (stereo unspecified) | 0.694 (inactive)
8 | COc1ccc(C(=O)Nc2ccc(CN3C(=O)[C@@]4(O[C@@H](CCn5cc(CCO)nn5)[C@H]([Si](C)(C)c5ccc(OC)cc5)[C@H]4C)c4ccccc43)cc2)cc1 | -0.101 (inactive)
9 | CC(C)C[C@H]1NC(=O)C([C@@H](C)OCc2ccccc2)NC(=O)[C@@]23C(=O)N[C@@H](Cc4ccccc4)C2[C@H](C)[C@@]2(C)O[C@H]2C3/C=C/C/C=C\CNC1=O (stereo partly specified) | -0.0809 (inactive)
10 | COc1ccc([Si](C)(C)[C@@H]2[C@@H](CC(=O)N3CCC[C@H]3CO)O[C@]3(C(=O)N(Cc4cccc(N5CCCCC5=O)c4)c4ccccc43)[C@H]2C)cc1 | 0.6 (inactive)
11 | CO[C@H]1O[C@H](CO)[C@@H](OC(=O)Nc2ccccc2-c2ccccc2)[C@H](OC(=O)Nc2ccccc2)[C@H]1OC(=O)Nc1ccccc1 | 0.172 (inactive)
12 | CCCCC(O)C1C=CC2C(=O)N(c3ccccc3)C(=O)C2N1Nc1ccc([N+](=O)[O-])cc1 (stereo unspecified) | 0.282 (inactive)
13 | C=CCNC(=O)[C@@H]1[C@H]2C(=O)O[C@H](c3ccccc3)[C@H](c3ccccc3)N2[C@H](c2ccc(OCCO)cc2)[C@@]12C(=O)Nc1ccc(C#CC3(O)CCCCCC3)cc12 | -0.797 (inactive)
14 | CN1C(=O)C2C(C1=O)C1C=C(c3ccc(CO)cc3)C2C(C2CC2)N1C (stereo unspecified) | -0.335 (inactive)
15 | COC(=O)[C@@]1(Cc2ccc(F)cc2)[C@H]2c3cc(C(=O)N4CCCC4)n(Cc4ccccn4)c3C[C@H]2CN1C(=O)c1ccccc1 | -0.962 (inactive)
16 | NC(=O)N1C(=O)C2C(C1=O)C1C=C(CCCO)C2C(c2ccc(CN3CCCC3)cc2)N1Cc1cc2c(cc1Br)OCO2 (stereo unspecified) | -0.299 (inactive)
17 | CCCCN1CC=CC23O[C@@H]4/C=C\CCCOC(=O)C4[C@H]2C(=O)N(C(CO)C(C)C)[C@@H]3C1=O (stereo partly specified) | -0.091 (inactive)
18 | O=C1O[C@H](c2ccccc2)[C@H](c2ccccc2)N2[C@H]1[C@@H](C(=O)N1CCN(c3ncccn3)CC1)[C@]1(C(=O)Nc3ccc(C#CCCO)cc31)[C@H]2c1ccc(O)cc1 | -0.395 (inactive)
19 | O=C1NC(=O)C2C1C=CC(C(O)c1ccc([N+](=O)[O-])cc1)N2Nc1ccccn1 (stereo unspecified) | -0.372 (inactive)
20 | O=C1C2C=CC(C(O)c3ccc([N+](=O)[O-])cc3)N(Nc3ccccc3F)C2C(=O)N1c1ccccc1 (stereo unspecified) | -0.591 (inactive)
21 | COc1ccc([Si](C)(C)[C@@H]2[C@@H](CC(=O)N(CCO)Cc3ccccc3)O[C@]3(C(=O)N(Cc4ccc(I)cc4)c4ccccc43)[C@H]2C)cc1 | -0.699 (inactive)
22 | CN1C(=O)C2C(C1=O)C1C=C(CCCO)C2C(C2CC2)N1Cc1cccc(OC(F)(F)F)c1 (stereo unspecified) | -0.377 (inactive)
23 | CCOC(=O)C[C@H]1[C@H](OC(=O)c2cc3ccccc3oc2=O)[C@@H](NC(=O)CC(C)C)c2cc(OCCCO)ccc2N1C(=O)Cc1ccc(OC)cc1 | -1.18 (inactive)
24 | NC(=O)N1C(=O)C2C(C1=O)C1C=C(CCCO)C2C(C2CC2)N1Cc1sc2ccccc2c1Cl (stereo unspecified) | 0.152 (inactive)
25 | COCCn1c(C(=O)N(C)C)cc2c1C[C@H]1CN(C(=O)c3ccccc3)[C@@](Cc3ccc(OC)cc3)(C(=O)OC)[C@@H]21 | -0.289 (inactive)

Assay: RPMI8226 myeloma cell viability, profiling panel, resazurin fluorescence, basal, 24 h, PK04 Diversity Set (AID 1180);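 further: RPMI8826 multiple myeloma cell line at 5000 cells per well; test concentration not given here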
Conditions: higher = more signal

Row | Structure (SMILES) | z-score
26 | CCCNC(=O)[C@@]1(Sc2ccc(C)cc2)CC(=O)N(Cc2ccccc2Cl)[C@@H]1c1ccc(CO)cc1I | -1.28
27 | C=CCN1Cc2ccccc2[C@H]2OC(c3ccc(OCCCO)cc3)=N[C@@]2(CCS(=O)(=O)c2ccccc2)C1=O | -0.0829
28 | [N-]=[N+]=Nc1ccccc1C[C@]1(C(=O)N2CCOCC2)N=C(c2ccc(OCCCO)cc2)O[C@H]1c1ccccc1N=[N+]=[N-] | -2.65
29 | C[C@]1(C(=O)O)c2ccccc2C(=O)N(Cc2cc(F)cc(C(F)(F)F)c2)[C@H]1c1ccc(CO)cc1 | 1.4
30 | CC(C)c1nc2cc(Br)ccc2c(=O)o1 | 0.0076
31 | CN(C)CCCC[C@@H]1NC(=O)[C@H]2C[C@@H](C(=O)O)[C@@H](c3ccc(O)cc3)N2C1=O | -0.34
32 | CN1C(=O)C2C(C3CC3)C=C3CN(Cc4cccc(Cl)c4)[C@@H]([C@@H](O)Cc4ccccc4)C3C2C1=O (stereo partly specified) | -0.0321
33 | C=CCC(OC(C)=O)[C@@H]1[C@@H](N(Cc2ccc(-c3cccc(C(F)(F)F)c3)o2)C(=O)c2ccc(-c3ccccc3)cc2)c2cc(OCCCO)ccc2N1C(=O)c1ccc2ccccc2c1 (stereo partly specified) | 0.881
34 | CCCCC(O)C1C=CC2C(=O)N(c3ccccc3)C(=O)C2N1Nc1ccc(C#N)cc1 (stereo unspecified) | 0.628
35 | NC(=O)N1C(=O)C2C(C1=O)C1C=C(CCCO)C2C(c2ccc(CN3CCCC3)cc2)N1Cc1sc2ccccc2c1Cl (stereo unspecified) | -1.04
36 | CC(C)=CCCC(C)=CC(O)C1C=CC2C(=O)NC(=O)C2N1Nc1ccccn1 (stereo unspecified) | -0.754
37 | Cc1ccc(S[C@]2(C(=O)NCCCN(C)C)CC(=O)N(C3Cc4ccccc4C3)[C@@H]2c2ccc(CO)cc2I)cc1 | -2.37
38 | COc1ccc(C#Cc2ccc3c(c2)[C@]2(C(=O)N3)[C@H](C(=O)O)[C@H]3C(=O)O[C@H](c4ccccc4)[C@H](c4ccccc4)N3[C@@H]2c2ccccc2OCCO)cc1 | -5.64
39 | COc1ccc(CCNC(=O)[C@@H]2c3ccccc3C(=O)N(Cc3ccccc3OC)[C@H]2c2ccc(CO)cc2)cc1 | -0.205
40 | C=CCC(OC(C)=O)[C@@H]1[C@@H](N(Cc2cccc3ccccc23)C(=O)Cc2ccc(OC)cc2)c2cc(OCCCO)ccc2N1C(=O)Cc1ccc2ccccc2c1 (stereo partly specified) | 0.4
41 | CC(C)(C)OC(=O)CC[C@@]1(C(=O)NCCN2CCOCC2)N=C(c2ccc(OCCCO)cc2)O[C@@H]1c1ccccc1CN=[N+]=[N-] | -0.28
42 | CC(C)NC(=O)[C@@]1(C)c2ccccc2C(=O)N(Cc2ccccc2)[C@H]1c1ccc(CO)cc1 | 0.453
43 | CN(C)c1ccc(C(O)C2C=CC3C(=O)N(Cc4ccccc4)C(=O)C3N2n2cnnc2)cc1 (stereo unspecified) | -0.268

Row | Structure (SMILES) | z-score
44 | COc1ccc(C(=O)Nc2ccc(CN3C(=O)[C@@]4(O[C@@H](CCn5cc(CCO)nn5)[C@H]([Si](C)(C)c5ccc(OC)cc5)[C@H]4C)c4ccccc43)cc2)cc1 | -3.35
45 | CC(C)C[C@H]1NC(=O)C([C@@H](C)OCc2ccccc2)NC(=O)[C@@]23C(=O)N[C@@H](Cc4ccccc4)C2[C@H](C)[C@@]2(C)O[C@H]2C3/C=C/C/C=C\CNC1=O (stereo partly specified) | -0.0732
46 | COc1ccc([Si](C)(C)[C@@H]2[C@@H](CC(=O)N3CCC[C@H]3CO)O[C@]3(C(=O)N(Cc4cccc(N5CCCCC5=O)c4)c4ccccc43)[C@H]2C)cc1 | -2.68
47 | CO[C@H]1O[C@H](CO)[C@@H](OC(=O)Nc2ccccc2-c2ccccc2)[C@H](OC(=O)Nc2ccccc2)[C@H]1OC(=O)Nc1ccccc1 | -2.06
48 | CCCCC(O)C1C=CC2C(=O)N(c3ccccc3)C(=O)C2N1Nc1ccc([N+](=O)[O-])cc1 (stereo unspecified) | -0.354
49 | C=CCNC(=O)[C@@H]1[C@H]2C(=O)O[C@H](c3ccccc3)[C@H](c3ccccc3)N2[C@H](c2ccc(OCCO)cc2)[C@@]12C(=O)Nc1ccc(C#CC3(O)CCCCCC3)cc12 | -2
50 | CN1C(=O)C2C(C1=O)C1C=C(c3ccc(CO)cc3)C2C(C2CC2)N1C (stereo unspecified) | -0.772
51 | COC(=O)[C@@]1(Cc2ccc(F)cc2)[C@H]2c3cc(C(=O)N4CCCC4)n(Cc4ccccn4)c3C[C@H]2CN1C(=O)c1ccccc1 | -2.45
52 | NC(=O)N1C(=O)C2C(C1=O)C1C=C(CCCO)C2C(c2ccc(CN3CCCC3)cc2)N1Cc1cc2c(cc1Br)OCO2 (stereo unspecified) | -1.5
53 | CCCCN1CC=CC23O[C@@H]4/C=C\CCCOC(=O)C4[C@H]2C(=O)N(C(CO)C(C)C)[C@@H]3C1=O (stereo partly specified) | -0.235
54 | O=C1O[C@H](c2ccccc2)[C@H](c2ccccc2)N2[C@H]1[C@@H](C(=O)N1CCN(c3ncccn3)CC1)[C@]1(C(=O)Nc3ccc(C#CCCO)cc31)[C@H]2c1ccc(O)cc1 | 0.186
55 | O=C1NC(=O)C2C1C=CC(C(O)c1ccc([N+](=O)[O-])cc1)N2Nc1ccccn1 (stereo unspecified) | -0.723
56 | O=C1C2C=CC(C(O)c3ccc([N+](=O)[O-])cc3)N(Nc3ccccc3F)C2C(=O)N1c1ccccc1 (stereo unspecified) | -0.608
57 | COc1ccc([Si](C)(C)[C@@H]2[C@@H](CC(=O)N(CCO)Cc3ccccc3)O[C@]3(C(=O)N(Cc4ccc(I)cc4)c4ccccc43)[C@H]2C)cc1 | -2.52
58 | CN1C(=O)C2C(C1=O)C1C=C(CCCO)C2C(C2CC2)N1Cc1cccc(OC(F)(F)F)c1 (stereo unspecified) | -0.615
59 | CCOC(=O)C[C@H]1[C@H](OC(=O)c2cc3ccccc3oc2=O)[C@@H](NC(=O)CC(C)C)c2cc(OCCCO)ccc2N1C(=O)Cc1ccc(OC)cc1 | -0.72
60 | NC(=O)N1C(=O)C2C(C1=O)C1C=C(CCCO)C2C(C2CC2)N1Cc1sc2ccccc2c1Cl (stereo unspecified) | 0.555
61 | COCCn1c(C(=O)N(C)C)cc2c1C[C@H]1CN(C(=O)c3ccccc3)[C@@](Cc3ccc(OC)cc3)(C(=O)OC)[C@@H]21 | -1.81
